Screens: PubChem BioAssay, Broad Institute
The list is not random: actives were taken first. Their share in the collection is about 2.4%.
NSD2 HMT inh: NSD2 histone methyltransferase inhibitors, primary screen, biochemical, AlphaScreen, single concentration, set 2 | actives 0.54% (n = 310,000) | inhibition, % at 12.5 µM | AID 743445, 2014 | NSD2 peptide methylation, 120 min | Histone-lysine N-methyltransferase NSD2 (Homo sapiens), O96028
Target sequence (O96028 whole entry, looked up): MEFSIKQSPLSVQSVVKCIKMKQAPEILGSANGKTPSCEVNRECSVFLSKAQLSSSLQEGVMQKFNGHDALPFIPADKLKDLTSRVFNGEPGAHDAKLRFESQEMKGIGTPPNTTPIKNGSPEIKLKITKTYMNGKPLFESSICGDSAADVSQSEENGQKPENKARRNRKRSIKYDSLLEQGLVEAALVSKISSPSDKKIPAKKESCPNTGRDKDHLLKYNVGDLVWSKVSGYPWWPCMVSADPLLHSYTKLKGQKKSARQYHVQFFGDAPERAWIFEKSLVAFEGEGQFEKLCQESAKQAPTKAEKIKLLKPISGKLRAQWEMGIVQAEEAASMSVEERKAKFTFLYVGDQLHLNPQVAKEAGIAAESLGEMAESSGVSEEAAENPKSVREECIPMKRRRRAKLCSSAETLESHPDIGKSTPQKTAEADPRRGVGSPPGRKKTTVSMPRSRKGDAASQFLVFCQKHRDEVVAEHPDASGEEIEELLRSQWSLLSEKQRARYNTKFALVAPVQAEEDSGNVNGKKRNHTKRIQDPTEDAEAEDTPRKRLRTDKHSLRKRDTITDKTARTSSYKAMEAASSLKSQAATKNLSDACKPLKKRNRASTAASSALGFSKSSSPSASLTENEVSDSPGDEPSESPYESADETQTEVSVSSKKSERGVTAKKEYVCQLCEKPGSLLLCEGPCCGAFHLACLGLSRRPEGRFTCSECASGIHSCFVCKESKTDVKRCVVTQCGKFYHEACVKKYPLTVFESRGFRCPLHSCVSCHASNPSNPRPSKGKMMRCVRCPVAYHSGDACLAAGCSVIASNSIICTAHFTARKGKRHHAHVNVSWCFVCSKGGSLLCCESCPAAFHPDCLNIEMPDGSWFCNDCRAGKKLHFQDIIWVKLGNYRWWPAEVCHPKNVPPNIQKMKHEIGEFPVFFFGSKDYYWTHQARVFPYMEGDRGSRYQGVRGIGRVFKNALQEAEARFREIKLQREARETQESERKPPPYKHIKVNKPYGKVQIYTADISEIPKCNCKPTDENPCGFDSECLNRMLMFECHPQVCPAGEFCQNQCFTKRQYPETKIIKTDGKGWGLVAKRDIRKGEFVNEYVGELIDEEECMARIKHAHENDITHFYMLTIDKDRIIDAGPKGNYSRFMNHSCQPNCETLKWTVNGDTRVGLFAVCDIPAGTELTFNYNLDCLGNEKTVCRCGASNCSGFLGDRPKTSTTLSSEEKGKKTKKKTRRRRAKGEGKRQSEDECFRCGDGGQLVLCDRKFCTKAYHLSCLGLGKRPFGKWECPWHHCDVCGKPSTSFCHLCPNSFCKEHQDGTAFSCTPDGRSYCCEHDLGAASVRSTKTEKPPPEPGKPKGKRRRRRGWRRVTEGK
miR122 inh: miR-122 Renilla sensor signal increase in Huh7, primary screen, miR-122 inhibitor project, cell-based, single point, plate reader. actives 0.3% (n = 340,000). activation (reporter increase), % at 12.5 µM. Huh7 miR-122 Renilla luciferase sensor, 48 h; neutral wells = 0, positive control = 100. AID 602342, 2012;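 active means mean replicate activation score at least 90 and every replicate individually at or above 90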;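 further: higher luciferase means less miR-122 activity so hits act as miR-122 inhibitors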
Dyrk1A ADPGlo: rat Dyrk1A kinase inhibitors, primary screen, biochemical, single point, plate reader. Dual specificity tyrosine-phosphorylation-regulated kinase 1A (Rattus norvegicus), Q63470. ADP-Glo luminescence, NFATc1 peptide. actives 0.43% (n = 310,000). inhibition, % at 12.5 µM
Wnt bcat act: Wnt/beta-catenin pathway activators, primary screen, cell-based, plate reader, single point | Wnt/beta-catenin reporter cell assay, activator | activation, % at 9.35 µM | actives 1.2% (n = 300,000); in the data active means activation above about 30%, passing the limit was not always enough
GSIS activator: GLuc luminescence reporter in INS-1E cells, primary screen for activators of glucose-dependent secretion of insulin; INS-1E GLuc reporter insulin secretion, 2-3 h; actives 0.61% (n = 370,000); AID 743287, 2014; activation, % at 16.6 µM;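 active means lowest replicate activation of at least 40%, so every replicate reaches that level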
MITF TRPM1 HTS: activators of MITF-driven TRPM1 promoter reporter, primary screen, cell-based, SK-MEL-5, luciferase, single point; SK-MEL-5 TRPM1-promoter luciferase, 24 h; % of positive control, neutral wells = 0; actives 0.75% (n = 300,000); activation, % at 12.5 µM; AID 588334, 2011;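 active means mean activation of at least 80% with every replicate also reaching 80%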
Hits are given with their value; . = inactive; / = no result shown. Unless noted, no stated cut-off is given here; in the data, active means inhibition above about 50%; inactive means the rest.

SMILES	NSD2 HMT inh	miR122 inh	Dyrk1A ADPGlo	Wnt bcat act	GSIS activator	MITF TRPM1 HTS
COC(=O)[C@@H]1[C@@H](CO)[C@@H]2Cn3c(ccc(-c4ccc(F)cc4)c3=O)[C@H]1N2Cc1ccccc1	/	.	/	/	.	/
C[C@H]1CC[C@@H]2[C@@H](C)[C@H]3[C@H](C[C@H]4[C@@H]5CC=C6C[C@@H](O[C@@H]7O[C@H](CO)[C@H](O)[C@H](O[C@@H]8O[C@H](CO)[C@@H](O)[C@H](O)[C@H]8O)[C@H]7O[C@@H]7O[C@@H](C)[C@H](O)[C@@H](O)[C@H]7O)CC[C@]6(C)[C@H]5CC[C@]34C)N2C1	/	.	.	.	50	.
O=C1CC=C2C3CC4N(CCC45c4cc(O)c(O)cc4N1C25)CC3=CCBr (configuration not stated)	107	/	.	.	.	.
Cc1[nH]c2ccccc2c1CCNCc1cccnc1	.	.	/	.	48	.
O=C(O)[C@@H]1[C@@H](CO)[C@@H]2Cn3c(ccc(-c4cccc(F)c4)c3=O)[C@H]1N2CCc1ccccc1	/	.	/	/	.	/
N#Cc1cccc(-c2ccc([C@H]3[C@H]4CN(C(=O)Cc5ccccc5)CCCCN4[C@H]3CO)cc2)c1	/	.	/	/	.	/
NS(=O)(=O)c1ccc(N=Cc2c(O)n(C3CCCCC3)c(=O)n(C3CCCCC3)c2=O)cc1	.	/	/	.	739	.
CNc1ccc2nc3ccccc3[n+](C)c2c1	81	.	.	.	.	.
O=C(Cc1ccccc1)N1CC2(C1)[C@H](c1ccccc1)[C@@H](CO)N2Cc1cccc(F)c1	/	/	/	/	.	/
C[C@]1(O)CC[C@H]2[C@@H]3CCC4=CC(=O)CC[C@]4(C)[C@@]3(F)[C@@H](O)C[C@@]21C	/	.	.	.	80	.
CCOc1ccc(C2CC(c3c(O)n(C)c(=O)n(C)c3=O)=NN2)cc1 (configuration not stated)	.	.	.	30	.	/
CCn1c(O)c(C=Nc2ccc(S(N)(=O)=O)cc2)c(=O)n(CC)c1=S	.	/	.	.	/	.
COc1ccc(CCN(C)Cc2ccc(F)cc2F)cc1OC	/	.	.	34	.	.
CC(=O)N1C[C@@H]2N[C@H](C1)C2c1ccccc1 (some centres not stated)	/	/	/	/	.	/
CN1CCN(c2ccc3c(c2)S(=O)(=O)c2ccccc2C3=O)CC1	/	.	.	.	.	93
Cc1ccccc1-c1ccc([C@@H]2[C@H]3CN(C(=O)Cc4ccccn4)CCCCN3[C@H]2CO)cc1	/	.	/	/	.	/
OCCNc1c2c(nc3ccccc13)CCCC2	.	.	.	/	/	.
CCN(CC)c1ccc(CN2CC=C(c3ccc(F)cc3)CC2)cc1	54	.	.	/	/	.
CC(Cc1ccccc1)/[N+]([O-])=C\c1ccc(C(F)(F)F)cc1 (configuration not stated)	/	.	.	.	/	115
C=C(C)Cn1c(=O)n(CC2CS2)c2ccccc21 (configuration not stated)	.	/	.	.	69	.
CN(C)C(=O)Oc1c(Cl)cc(Cl)c2cccnc12	.	.	.	48	.	.
CCOC(=O)c1c(/N=C/c2c(O)n(-c3ccc(F)cc3)c(=S)[nH]c2=O)sc2c1CCCC2	.	.	.	/	75	.
C=CCN1[C@@H]2CN(C(=O)NC(C)C)C[C@H]1C2c1ccccc1 (some centres not stated)	/	/	/	/	.	/
c1ccc(Nc2ccc(Nc3ccccc3)cc2)cc1	/	.	/	.	.	86
C[C@]12CC[C@H](O)C[C@H]1CC[C@@H]1[C@@H]2CC[C@]2(C)[C@@H](C3=CC(=O)OC3)CC[C@]12O	/	123	.	.	/	.
SMILES	NSD2 HMT inh	miR122 inh	Dyrk1A ADPGlo	Wnt bcat act	GSIS activator	MITF TRPM1 HTS
CC(=O)N1C[C@@H]2C(c3ccc(Br)cc3)[C@H](C1)N2CC1CC1 (some centres not stated)	/	/	/	/	.	/
CN=C1CN(O)C(c2ccccc2)c2cc(Cl)ccc2N1 (configuration not stated)	.	111	/	.	.	.
CNC(C)Cc1ccccc1 (configuration not stated)	/	.	.	.	.	.
c1cc(-c2ccc(C3[C@H]4CNC[C@@H]3N4CC3CC3)cc2)ccn1 (some centres not stated)	/	/	/	/	.	/
CCc1ccc(N2C(=O)NC(=O)/C(=C\c3cccn3CCOc3ccc(C(C)C)cc3)C2=O)cc1	.	.	.	34	.	.
O=C([C@H]1N[C@H]2c3cccc(=O)n3C[C@H]2[C@@H]1CO)N1CCCCC1	/	/	/	/	.	/
COC(=O)[C@H]1[C@H](CO)[C@H]2Cn3c(ccc(C4=CCCC4)c3=O)[C@@H]1N2C(=O)C1CCCCC1	/	/	/	/	.	/
CCN(CC)c1ccc(CN(C)CCc2ccc(OC)c(OC)c2)cc1	.	.	.	/	.	.
O=P(NC(c1ccccc1)c1ccccc1)(Oc1ccccc1)Oc1ccccc1	.	.	.	/	40	.
CN1C2CN(CC(F)(F)F)CC1C2c1ccc(Br)cc1 (configuration not stated)	/	/	/	/	.	/
CC1CCN(C(CC(=O)c2ccccc2)C(=O)c2ccccc2)CC1 (configuration not stated)	.	.	.	51	/	.
Cc1ccc(N2C(=O)NC(=O)/C(=C\C=C\c3ccco3)C2=O)cc1C	65	/	.	.	.	.
C=CCN1[C@@H]2CN(C(C)=O)C[C@H]1C2c1ccccc1 (some centres not stated)	/	/	/	/	.	/
O=P(Nc1ccccc1)(Oc1ccccc1)Oc1ccccc1	.	.	.	.	.	/
C[n+]1c2ccccc2nc2ccc(NCCO)cc21	101	/	.	.	.	.
O=c1cc(C2CCNCC2)[nH][nH]1	.	156	.	/	/	.
CC(=O)OC1CC(OC2C(O)CC(OC3C(O)CC(OC4CCC5(C)C(CCC6C5CC(O)C5(C)C(C7=CC(=O)OC7)CCC65O)C4)OC3C)OC2C)OC(C)C1OC1OC(CO)C(O)C(O)C1O (configuration not stated)	/	126	.	.	/	.
O=[N+]([O-])c1ccc(Nc2ccccc2)cc1	.	.	.	.	.	.
Cc1ccc(OCCn2cccc2/C=C2/C(=O)NC(=O)N(Cc3ccco3)C2=O)cc1	.	/	.	.	.	.
CCN1[C@@H]2c3ccc(-c4cccc(C(=O)N(C)C)c4)c(=O)n3C[C@H]1[C@H](CO)[C@H]2C(=O)OC	/	.	/	/	.	/
CN1CCN(c2cccc3c2C(=O)c2ccccc2C3=O)CC1	.	/	.	.	.	.
